The supplement of paper PMC12494721
Structures can show the parent of a compound that is named as a salt.

System: Klebsiella aerogenes DSM 30053
Assay: growth (OD595) fold change vs plate DMSO controls (fold change (ratio)); higher = more growth
Details: incubation time: 27 h, anaerobic, 37 °C
Procedure, shortened: (§1)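 Anaerobic 27 h, 37 °C mGAM 96-well cultures were shaken, then read for absorbance at 595 nm. Values were blank-subtracted and corrected for compound background using 20 µM compound solutions in water. A calibration factor of 5 converted them to OD. Growth is the fold change versus the median of plate DMSO controls. Fold changes above 1.5 were set to NA, and values are the mean of 2 biological replicates.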

Compound | growth
C[C@@H](O[C@H]1OCCN(Cc2n[nH]c(=O)[nH]2)[C@H]1c1ccc(F)cc1)c1cc(C(F)(F)F)cc(C(F)(F)F)c1 [Aprepitant] (20 µM) | 1
CCOC(=O)c1c(N)sc2c1CCN(Cc1ccccc1)C2 [Tinoridine hydrochloride] (20 µM) | 0.967
C/C(=C1\CCOC(=O)S1)N(C=O)Cc1cnc(C)nc1N [Cycotiamine] (20 µM) | 0.991
CCN1CCN(C(=O)N[C@@H](C(=O)N[C@@H]2C(=O)N3[C@@H]2SC(C)(C)[C@@H]3C(=O)O)c2ccccc2)C(=O)C1=O [Piperacillin sodium salt] (20 µM) | 1.07
CN1CCN2c3ccccc3Cc3ccccc3C2C1 (stereo not drawn) [Mianserine hydrochloride] (20 µM) | 0.995
O=C(Oc1cccc2cccnc12)c1ccccc1 [Benzoxiquine] (20 µM) | 1.04
Cc1cc(=O)n(-c2ccccc2)n1C [Antipyrine] (20 µM) | 1.03
O=C1c2cccc(O)c2C(=O)c2c(O)cccc21 [Danthron] (20 µM) | 1.01
Cc1c(Nc2ncccc2C(=O)O)cccc1C(F)(F)F [Flunixin meglumine] (20 µM) | 1.05

System: Ruminococcus gnavus DSM 108212
Assay: as above
Details: incubation time: 27 h, anaerobic, 37 °C
Procedure, shortened: as §1

Compound | growth
COc1ccc(CC(C)NCC(O)c2ccc(O)c(NC=O)c2)cc1 (stereo not drawn) [Formoterol fumarate] (20 µM) | 1.3
CCN(CC)CCc1nc(-c2ccccc2)no1 [Oxolamine citrate salt] (20 µM) | 1.01
O=C(O)c1cc(-c2ccc(F)cc2F)ccc1O [Diflunisal] (20 µM) | 1.22
NC(=O)NC1NC(=O)NC1=O (stereo not drawn) [Allantoin] (20 µM) | 1.09
CN1CCCN=C1/C=C/c1cccs1 [Pyrantel tartrate] (20 µM) | 1.04
CCN1CCN(c2cc3c(cc2F)c(=O)c(C(=O)O)cn3C2CC2)CC1 [Enrofloxacin] (20 µM) | 1.29
CCCNC(C)C(=O)Nc1c(C)csc1C(=O)OC (stereo not drawn) [Articaine hydrochloride] (20 µM) | 1.12
CCN(CC)CC(=O)Nc1c(C)cccc1C [Lidocaine hydrochloride] (20 µM) | 0.66
CCn1cc(C(=O)O)c(=O)c2cc(F)c(N3CCNC(C)C3)c(F)c21 (stereo not drawn) [Lomefloxacin hydrochloride] (20 µM) | 1.01
C[C@]12CCC(=O)C=C1CC[C@@H]1[C@@H]2C(=O)C[C@@]2(C)[C@H]1CC[C@]2(O)C(=O)CO [Cortisone] (20 µM) | 1.23
CCN(CC)CCNC(=O)c1cc(Cl)c(N)cc1OC [Metoclopramide monohydrochloride] (20 µM) | 1.13
C[C@@H](CN1CC(=O)NC(=O)C1)N1CC(=O)NC(=O)C1 [Dexrazoxane hydrochloride] (20 µM) | 0.949
CCOc1ccc(NC(C)=O)cc1 [Phenacetin] (20 µM) | 1.3
CC(C)C(=O)Nc1ccc([N+](=O)[O-])c(C(F)(F)F)c1 [Flutamide] (20 µM) | 1.32
Cc1ccc2c([nH]c(=O)c3c(=O)cc(C(=O)OCCC(C)C)oc32)c1C [Repirinast] (20 µM) | 1.08
CCCCc1oc2ccccc2c1C(=O)c1cc(I)c(OCCN(CC)CC)c(I)c1 [Amiodarone hydrochloride] (20 µM) | 0.65
NCc1ccc(S(N)(=O)=O)cc1 [Mafenide hydrochloride] (20 µM) | 0.971
CC[C@@H](CO)NCCN[C@@H](CC)CO [Ethambutol dihydrochloride] (20 µM) | 0.965
Nc1c2ccccc2nc2ccccc12 [Aminacrine] (20 µM) | 1.45
CC(C(=O)O)c1cccc(C(=O)c2ccccc2)c1 (stereo not drawn) [Ketoprofen] (20 µM) | 0.957

Compound | growth
CCOC(=O)[C@H](CCc1ccccc1)N[C@H]1CS[C@H](c2cccs2)CN(CC(=O)O)C1=O [Temocapril hydrochloride] (20 µM) | 1.05
CC(COc1ccccc1)N(CCCl)Cc1ccccc1 (stereo not drawn) [Phenoxybenzamine hydrochloride] (20 µM) | 1.02
CC1(C)OC(=O)NC1=O [Dimethadione] (20 µM) | 1.02
c1cnc(N2CCN(Cc3ccc4c(c3)OCO4)CC2)nc1 [Piribedil] (20 µM) | 0.998
O=c1[nH]c(=O)n(C2CCCO2)cc1F (stereo not drawn) [Tegafur] (20 µM) | 0.933
Nc1ccc(S(=O)(=O)Nc2ncccn2)cc1 [Sulfadiazine] (20 µM) | 0.958
Cc1onc(-c2c(Cl)cccc2Cl)c1C(=O)N[C@@H]1C(=O)N2[C@@H]1SC(C)(C)[C@@H]2C(=O)O [Dicloxacillin sodium salt hydrate] (20 µM) | 0.165
CN(C)CCC=C1c2ccccc2C=Cc2ccccc21 [Cyclobenzaprine hydrochloride] (20 µM) | 0.869
C#C[C@]1(O)CC[C@H]2[C@@H]3CCc4cc(O)ccc4[C@H]3CC[C@@]21C [Ethinylestradiol] (20 µM) | 1.05
CN1CC(O)c2cc(N=NC(N)=O)c(O)cc21 (stereo not drawn) [Carbazochrome] (20 µM) | 0.959
C[C@@H](O[C@H]1OCCN(Cc2n[nH]c(=O)[nH]2)[C@H]1c1ccc(F)cc1)c1cc(C(F)(F)F)cc(C(F)(F)F)c1 [Aprepitant] (20 µM) | 1.2
CCOC(=O)c1c(N)sc2c1CCN(Cc1ccccc1)C2 [Tinoridine hydrochloride] (20 µM) | 1.14
C/C(=C1\CCOC(=O)S1)N(C=O)Cc1cnc(C)nc1N [Cycotiamine] (20 µM) | 1.01
CCN1CCN(C(=O)N[C@@H](C(=O)N[C@@H]2C(=O)N3[C@@H]2SC(C)(C)[C@@H]3C(=O)O)c2ccccc2)C(=O)C1=O [Piperacillin sodium salt] (20 µM) | 0
CN1CCN2c3ccccc3Cc3ccccc3C2C1 (stereo not drawn) [Mianserine hydrochloride] (20 µM) | 0.931
O=C(Oc1cccc2cccnc12)c1ccccc1 [Benzoxiquine] (20 µM) | 1.13
Cc1cc(=O)n(-c2ccccc2)n1C [Antipyrine] (20 µM) | 0.869
O=C1c2cccc(O)c2C(=O)c2c(O)cccc21 [Danthron] (20 µM) | 0.841
Cc1c(Nc2ncccc2C(=O)O)cccc1C(F)(F)F [Flunixin meglumine] (20 µM) | 1.15
